In PubChem BioAssay AID504848 (National Center for Advancing Translational Sciences (NCATS), 2011):
In all, about 2,300 compounds went through this assay and about 1,400 (61%) were called active. Roughly 29% stayed inconclusive and do not appear here. The call rests on the fitted dose curve; in most records, active means well fitted inhibition curve with a large enough effect; inconclusive means small, poorly fitted or top-dose-only effect, or effect the other way; inactive means no such curve, though single readings can be large or run the other way. So high a share suggests a set chosen from earlier hits. The list shows a part of the results.

Experiment: Confirmation screen for delayed death inhibitors of the malarial parasite plastid, 96 hour incubation; further: nearly all actives have a fitted effect of over 60% in size
Conditions: P. falciparum luciferase growth in erythrocytes; series mostly up to 28.7 µM
Method in brief: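 Two-generation (96 h, 37 C) exposure of P. falciparum carrying an integrated firefly luciferase reporter in erythrocytes, 0.1% parasitemia and 2% hematocrit final, Albumax-supplemented RPMI. Luminescence decrease measures growth inhibition.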
Potency means the concentration at half of the fitted maximal effect.

| Compound | Potency |
| --- | --- |
| Cc1c(O)ccc2c(CN(C)Cc3ccccc3)cc(=O)oc12 | 12.6 µM (active) |
| CC(=O)Nc1cccc(C(=O)/C=C/c2ccc(C)cc2)c1 | 15.8 µM (active) |
| COc1ccc2cc(C(=O)/C=C/c3cc(OC)c(O)c(OC)c3)ccc2c1 | 15.8 µM (active) |
| Nc1cccc2c1C(=O)N(C(=O)/C=C/c1ccc(F)cc1)C2=O | inactive |
| Cn1cc([N+](=O)[O-])c(C(=O)Nc2ccn(C34CC5CC(CC(C5)C3)C4)n2)n1 | inactive |
| CCc1nnc(NC(=O)CSc2nc3cccnc3n2C2CCCCC2)s1 | inactive |
| COc1cc2c(cc1OC)CN(C(=O)c1cccc(S(=O)(=O)N3CCc4ccccc43)c1)CC2 | 11.2 µM (active) |
| COc1ccc(CN2CCN(C(=O)c3ccc(CNS(=O)(=O)c4ccc(C)cc4)cc3)CC2)c(OC)c1OC | 11.2 µM (active) |
| CC1(CCc2ccc3c(c2)OCO3)NCCc2c1[nH]c1ccccc21 (stereo unspecified) | 7.08 µM (active) |
| CC[C@@H](C)C(NC(=O)OC(C)(C)C)c1cn([C@@H](CCCCNC(=O)OC(C)(C)C)C(=O)N2CCN(C(=O)OC(C)(C)C)CC2)nn1 (stereo partly specified) | 1.26 µM (active) |
| CC1(C)N=C(N)N=C(N)N1c1ccc(OCCCOc2ccccc2)c(Cl)c1 | 11.2 µM (active) |
| Cc1ccc(C)c(-n2nnnc2Sc2nnnn2-c2ccccc2)c1 | 10 µM (active) |
| COc1ccc(C(=O)Nc2nnc(S(=O)(=O)N3CCOCC3)s2)cc1 | 15.8 µM (active) |
| O=C(COC(=O)c1ccc(F)c(S(=O)(=O)N2CCOCC2)c1)Nc1ccc2[nH]c(=O)[nH]c2c1 | inactive |
| Cc1cccc(Cn2nc(C(C)(C)C)cc2C(=O)Nc2ccc(F)cc2)c1 | 3.55 µM (active) |
| NC(=O)COc1ccc(C(=O)/C=C2/C(=O)Nc3ccccc32)cc1 | inactive |
| CC(C)(C)c1ccc(C(=O)Nc2sc3c(c2C(=O)O)CCC3)cc1 | 10 µM (active) |
| COc1ccc(OC)c(CNC(=O)c2ccc(C)c(NC(=O)C3=C(C)OCCS3)c2)c1 | 10 µM (active) |
| CC1CCCCN1C(=O)COC(=O)c1cccc(NS(=O)(=O)c2ccccc2)c1 (stereo unspecified) | inactive |
| S=c1[nH]nc(-c2cc(-c3ccccc3)n[nH]2)n1/N=C/C(Br)=C/c1ccccc1 | 3.98 µM (active) |
| CCOc1cc(/C=C2/C(=O)ON=C2C)ccc1OCc1ccccc1 | inactive |
| COc1ccc(-c2csc(N3CCN(C(=O)c4ccco4)CC3)n2)cc1 | 12.6 µM (active) |
| COc1cccc(C(=O)NNc2c3ccccc3nc3ccccc23)c1 | 15.8 µM (active) |
| CN(c1ccccc1)S(=O)(=O)c1cc(C(=O)N2CCN(c3ncccn3)CC2)ccc1Cl | 8.91 µM (active) |
| O=c1[nH]c(C(F)(F)F)nc2ccc3ccccc3c12 | inactive |
| O=C(C1CCC(=O)N1Cc1ccccc1Cl)N1CCN(c2cccc(Cl)c2)CC1 (stereo unspecified) | 11.2 µM (active) |
